Source: PubChem BioAssay (NCI)
Compounds without any hit were thinned out: in the full panel of roughly 83,000, 20% have a hit.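 Method: cells in 96-well plates; compound added at one concentration; 48 h incubation; percent growth measured; values under 10 scored active.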 Unmarked numbers belong to inactive results. Active and inactive are the calls of the source.

The compounds below were run on MDA-MB-468 breast (assay: NCI-60 one-dose screen, 48 h (100 = growth as untreated, 0 = no growth, -100 = all killed)). Details: 10 µM unless noted.
In the case of Cc1cc(C(=O)Nc2ncnc3nc[nH]c23)no1, the growth was 96.4%. For CSc1nn2c(-c3cc4cc(Br)ccc4oc3=O)ccnc2c1C#N, the growth was 109%. In the case of COc1cc(OC)c(S(N)(=O)=O)cc1C(=O)/C=C/c1ccc(Cl)cc1, the growth was -57.8% (active). In the case of CO[C@H]1CC(O[C@@H]2/C(C)=C/C[C@@H]3C[C@@H](C[C@]4(C=C[C@H](C)[C@@H](C5CCCCC5)O4)O3)OC(=O)[C@@H]3C=C(C)[C@@H](O)[C@H]4OC/C(=C\C=C\[C@@H]2C)[C@]43O)O[C@@H](C)C1O[C@H]1C[C@H](OC)[C@@H](O)[C@H](C)O1 (stereo partly drawn), the growth was -72.5% (active). With O=C(Nc1ccc(I)cc1F)c1cc(I)ccc1O the growth was -13.2% (active). For O=C(NCc1ccc(Cn2c(=O)sn(-c3ccccc3)c2=O)cc1)OCc1ccc2c(Br)cc(Br)c(O)c2n1, the growth was -67.5% (active). With CCOC(=O)COc1c(C)cc(SSc2cc(C)c(OCC(=O)OCC)c(C)c2)cc1C the growth was 109%. In the case of [2H]C1([2H])NC([2H])([2H])C([2H])([2H])N(c2ccc(Nc3ncc4cc(C(=O)N(C)C)n(C5CCCC5)c4n3)nc2)C1([2H])[2H], the growth was 99.5%. CCCC(O)Cn1ncc(C(=O)OCC)c1NC(=O)NCc1ccccc1F (stereo not drawn) gave a growth of 75.9%. With C#CCn1cccc1CNc1ccc(OC)cc1 the growth was -76.9% (active). Compound Cc1cc(Cl)nc(N(CCNc2ccnc3cc(Cl)ccc23)Cc2ccco2)n1 has a growth of 29.9%. For C=C1C(=O)O[C@H]2[C@H]1CC/C(COC(=O)NCc1c[nH]c3ccc(Cl)cc13)=C\CC[C@@]1(C)O[C@@H]21, the growth was -70.9% (active). For O=[N+]([O-])c1ccc(-c2nc(N(CCO)CCO)c3ccccc3n2)o1, the growth was -73.5% (active).
